CYP2C9 act – activators of human CYP2C9; activation factor at 5 µM; recombinant CYP2C9, luciferin-H conversion, luminescence; active compounds read high; factor 1 = untreated enzyme, 0 = blocked; hit rate 1.4% among 96,000; P11712;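 active = activation factor of 2 or more for CYP2C9 at a 5 µM dose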;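 also: 0 = sulfaphenazole-blocked wells and 1 = vehicle-only wells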
CYP2C9 inhib – inhibitors of human CYP2C9 | P11712 | CYP2C9 Supersomes, luciferin-H conversion, luminescence | inhibition, % at 5 µM | hit rate 20% among 96,000;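 active = blocking of liver enzyme CYP2C9 beyond about 50% at 5 µM, limit read from the data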
CYP2C19 act – cytochrome P450 2C19 (human) activation; recombinant CYP2C19, luciferin-H EGE luminescence; active compounds read high; 0 = fully inhibited enzyme, 1 = untreated enzyme; activation factor at 5 µM; AID 1025; 96,000 tested, under 10 active; P33261;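 active = activation factor of at least 2 at 5 µM in the primary screen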;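 also: 0 = wells with 2.5 mM tranylcypromine and 1 = vehicle-only wells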
Target sequence (P33261 whole entry, looked up): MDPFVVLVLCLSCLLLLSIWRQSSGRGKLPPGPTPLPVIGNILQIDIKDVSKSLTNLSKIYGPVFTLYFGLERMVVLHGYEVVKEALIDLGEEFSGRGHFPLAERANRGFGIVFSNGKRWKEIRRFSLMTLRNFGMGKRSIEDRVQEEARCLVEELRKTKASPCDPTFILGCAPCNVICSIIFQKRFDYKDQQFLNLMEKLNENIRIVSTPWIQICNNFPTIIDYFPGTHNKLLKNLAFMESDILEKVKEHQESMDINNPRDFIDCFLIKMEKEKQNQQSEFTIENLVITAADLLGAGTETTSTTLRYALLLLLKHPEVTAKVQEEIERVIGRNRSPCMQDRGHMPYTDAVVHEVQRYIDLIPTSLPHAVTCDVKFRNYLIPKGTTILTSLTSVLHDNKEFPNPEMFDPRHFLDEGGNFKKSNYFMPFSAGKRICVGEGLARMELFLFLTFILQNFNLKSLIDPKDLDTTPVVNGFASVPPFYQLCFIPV
CYP2C19 inhib – inhibitors of human CYP2C19 | P33261 | CYP2C19 Supersomes, luciferin-H EGE luminescence, 30 min | inhibition, % at 5 µM | hit rate 21% among 96,000;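 active = CYP2C19 inhibition above a set limit at 5 µM in the primary screen, cut at about 50% in these data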;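 also: plate controls were negative control wells for no effect and 2.5 mM tranylcypromine positive control for full effect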
E-sel TNF inh – blocks E-selectin expression induced by TNF alpha | inhibition, % at 2 µM | hit rate 0.71% among 120,000 | HUVEC TNFa-induced E-selectin immunofluorescence, high content | AID 1246;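 active = inhibition above the batch mean plus 3 SD, and confirmed as a hit on visual image review, cut at about 43% in these data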;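 also: 0% = TNF-stimulated DMSO wells and 100% = unstimulated control wells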
F-actin modifier – cytoskeleton assembly modification | HUVEC TNFa F-actin phalloidin imaging, high content | inhibition, % at 2 µM | hit rate 0.18% among 91,000 | AID 836;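 active = inhibition above the batch mean plus 3 SD and confirmed as a hit by visual image inspection, cut at about 30% in these data, passing the limit was not always enough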
* marks the source's active call; other numbers are inactive results; x = no result shown. A selection: hits, their analogues and other compounds. The true share with any hit is near 22%.

SMILES	CYP2C9 act	CYP2C9 inhib	CYP2C19 act	CYP2C19 inhib	E-sel TNF inh	F-actin modifier
CCOc1ccccc1OCCCC(=O)N1CCN(S(=O)(=O)c2cccc(F)c2)CC1	0.6	36	0.3	75*	-14	x
Cn1c(=O)oc2cc(S(=O)(=O)N3CCCC(C(=O)NCc4ccc5c(c4)OCO5)C3)ccc21 (stereo not given)	0.3	68*	0.9	8	x	-2
O=C1N(Cc2ccc(F)cc2Cl)c2ccccc2C12OCCCO2	1.8	-79	0.7	26	16	-6
Cc1c(C2C(C#N)=C(N)N(c3ccccc3C#N)C3=C2C(=O)CCC3)cnn1C (stereo not given)	x	x	x	x	10	x
COC(=O)c1c(C)oc2ccc(OC(=O)c3cccs3)cc12	0.1	85*	1	-1	19	-18
Cc1cc2occ(CC(=O)OCC(=O)Nc3sc4c(c3C#N)CCC(C)C4)c2cc1C (stereo not given)	x	x	x	x	22	x
COc1ccc(OC)c(C(=O)COC(=O)c2ccccc2O)c1	0.9	12	0.8	20	1	-10
CCOC(=O)c1ccccc1NC(=O)COc1cc(=O)n(CC)c2ccccc12	0.2	81*	0.2	80*	-7	-19
CC(C)Cn1c(-c2ccco2)n[nH]c1=S	1	-4	0.8	16	15	-9
Cc1cc(=O)oc2cc(OCC(=O)NCc3ccncc3)ccc12	0.1	91*	0.3	65*	-20	28
CC1=NOC(=O)/C1=C/c1ccc(-c2ccc(Cl)cc2)o1	0.3	68*	0.2	76*	7	7
CCOC(=O)/C(N=Nc1ccc(Cl)cc1)=C(/O)c1ccc([N+](=O)[O-])cc1	1	0	1	-4	-2	-19
COc1ccc(-n2c(C)c(C(C)=O)c(C(C)=O)c2C)cc1	1	0	0.7	27	x	3
Brc1ccc(-c2nn3c(Cc4ccccc4)nnc3s2)o1	0.9	13	0.3	68*	32	-2
Cc1ccc(C(=O)CSc2nnc(CNc3ccc(C)cc3C)n2Cc2ccco2)cc1	0.3	73*	0.2	75*	3	-42
CCOc1ccc2c(c1)-c1c(ssc1=S)C(C)(C)N2C(=O)c1ccco1	x	x	x	x	-20	x
O=c1[nH]c2cc3c(cc2cc1CN(Cc1ccco1)C(=S)NCC1CCCO1)OCCO3 (stereo not given)	x	x	x	x	-35	x
Cc1ccnc(NS(=O)(=O)c2ccc(NC(=O)C3CCCCC3)cc2)n1	1	-2	1.1	-14	-29	7
CCCCC(=O)Oc1ccccc1C1SCc2cc(C)c(C)cc2CS1	0.8	15	1	1	-28	8
Cc1c(C(=O)OC(C)C)[nH]c2c1C(=O)CCC2	0.5	46	0.7	35	10	-4
COc1ccc(N(CC(=O)NCc2cccnc2)S(=O)(=O)c2c(C)nn(C)c2C)cc1	0.9	14	0.4	64*	x	-23
Cc1ccccc1NS(=O)(=O)c1cc(C(N)=O)ccc1C	0.8	19	0	97*	-40	-6
CC12CC3CC(C)(C1)CC(C(=O)NC(=S)N1CCCCC1)(C3)C2	0.8	19	0.9	11	-23	11
O=C(CCC(=O)c1ccc(F)cc1)OC1CCOC1=O (stereo not given)	1.2	-16	0.2	78*	x	12
CCOc1ccc(-c2nnn(CC(=O)c3cc(OC)ccc3OC)n2)cc1	1.6	-57	0.9	12	x	-6
SMILES	CYP2C9 act	CYP2C9 inhib	CYP2C19 act	CYP2C19 inhib	E-sel TNF inh	F-actin modifier
CCCCCCC1CCC(C(=O)NC(CCSC)C(=O)NC(C(=O)OC)C(C)C)CC1 (stereo not given)	0.8	16	0.1	86*	-15	6
COc1ccccc1NC(=O)c1ccccc1NS(=O)(=O)N1CCCC1	1.1	-12	0.7	30	25	13
O=C(Nc1ccc(Cl)c(-c2nc3ccccc3[nH]2)c1)c1cccnc1	0.2	83*	0.4	60*	-21	-18
CCCn1c(/C=C/c2ccccc2)nc2ccccc21	1.4	-41	0.5	51*	-73	-26
CCCCn1c(=NC(=O)c2ccc3c(c2)OCO3)c(C#N)cc2c(=O)n3cccc(C)c3nc21	0.4	57*	0.6	36	-1	-19
O=C(CCN1CCc2ccccc2C1)Nc1ccccc1F	x	x	x	x	-8	-8

High-throughput results deposited in PubChem by several laboratories.
